This note sets out measurements from PubChem BioAssay (EPA / NIEHS).

Results filed as inconclusive are left out. Activity calls are given as the source filed them. The calls were made as follows, unless noted: active = hit-call score of the fitted dose curve at least 0.9, where 1 is the maximum; inconclusive = response in the unintended direction; inactive = score below 0.9.

The target of assay [1] is Estrogen receptor beta (Homo sapiens) (UniProt Q92731). Briefly: OT_ER_ERbERb_0480: Odyssey Thera (OT) 8-hour HEK293T Protein-Complementation Assay for Estrogen Receptor-beta/-beta Homodimer (AID 2283357).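 Also: active means signal gain over DMSO baseline.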 An outline of the steps: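 Readout: increase in mean fluorescence intensity (nucleus for agonists; nucleus plus cytoplasm for antagonists) relative to DMSO, from a reporter-fragment complementation of human ER-beta LBD homodimer in HEK293T cells dosed 8 hours.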
Sequence of Estrogen receptor beta (Homo sapiens) (Q92731 whole entry, looked up, the tested form may be a part): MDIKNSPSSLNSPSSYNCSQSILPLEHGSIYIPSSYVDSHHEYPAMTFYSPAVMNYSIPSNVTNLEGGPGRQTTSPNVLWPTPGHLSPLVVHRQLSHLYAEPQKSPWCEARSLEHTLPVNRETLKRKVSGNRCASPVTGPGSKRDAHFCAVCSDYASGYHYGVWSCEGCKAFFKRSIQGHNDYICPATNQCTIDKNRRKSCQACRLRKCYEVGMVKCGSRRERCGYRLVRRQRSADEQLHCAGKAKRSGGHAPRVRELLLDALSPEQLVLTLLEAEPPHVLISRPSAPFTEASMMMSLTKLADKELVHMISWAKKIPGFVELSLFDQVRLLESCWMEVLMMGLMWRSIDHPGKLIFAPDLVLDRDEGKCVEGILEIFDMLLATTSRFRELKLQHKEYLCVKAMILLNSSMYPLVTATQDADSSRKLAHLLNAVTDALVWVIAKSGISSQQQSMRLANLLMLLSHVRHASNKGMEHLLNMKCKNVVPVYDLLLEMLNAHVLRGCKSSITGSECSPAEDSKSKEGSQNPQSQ

The target is the same in assay [2]. The assay can be described thus: OT_ER_ERbERb_1440: Odyssey Thera (OT) 24-hour HEK293T Protein-Complementation Assay for Estrogen Receptor-beta/-beta Homodimer (AID 2283380).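 Also: fluorescence gain from ER beta LBD homodimer complementation read by laser scanning cytometry; scored as signal increase over DMSO baseline for both agonists and antagonists.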 An outline of the steps:
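HEK293T cells stably expressing human ER-beta LBD (aa 310-547) PCA homodimer pair, dosed 24 h; formaldehyde-fixed, Draq5-stained. Readout: increase in nuclear (agonist) or nuclear plus cytoplasmic (antagonist) fluorescence intensity versus DMSO, gain-of-signal fitting.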

Assay [3] concerns the target Retinoic acid receptor RXR-alpha (Homo sapiens) (UniProt P19793). Briefly: OT_NURR1_NURR1RXRa_0480: Odyssey Thera (OT) 8-hour HEK293T Protein Complementation Assay for Nurr1/retinoid X receptor (RXR) (AID 2283385). An outline of the steps:
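8 h compound exposure, HEK293T; Nurr1/RXRα fragment complementation; fluorescence intensity; positive fitting direction vs DMSO baseline.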

Assay [4] has the same target. The assay can be described thus: OT_NURR1_NURR1RXRa_1440: Odyssey Thera (OT) 24-hour HEK293T Protein Complementation Assay for Nurr1/retinoid X receptor (RXR) (AID 2283386). An outline of the steps:
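Interaction of Nurr1 with RXRα brings fused reporter fragments together in human HEK293T cells, restoring a functional reporter. Fluorescence intensity is measured 24 h after chemical treatment, and values are analysed in the positive direction against DMSO.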

Assay [5] concerns the target Peroxisome proliferator-activated receptor gamma (Homo sapiens) (UniProt P37231). The assay can be described thus: OT_PPARg_PPARgSRC1_1440: Odyssey Thera (OT) 24-hour Protein-Complementation Assay for Peroxisome Proliferator-activated Receptor Gamma/ SRC-1 Co-activator (AID 2283388). An outline of the steps:
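HEK293T transiently transfected with PPARg/SRC-1 split-Venus YFP fusions 48 h before dosing, then treated 24 h at 37C. Fixed cells imaged; nuclear/cytoplasmic 488 nm fluorescence ratio, gain of signal versus DMSO.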

Assay [6] in a line: ACEA_AR_agonist_AUC_viability: ACEA Biosciences xCELLigence Real-Time Cell Analysis on Androgen Receptor Agonism for Viability (AID 2283775).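 As to AC50: viability read 80 hours after compound addition.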 An outline of the steps:
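Real-time impedance tracking of 22Rv1 growth, readings every 5 min for 5 h then hourly; area-under-curve viability endpoint at 80 hours, relative to DMSO. Compounds at eight concentrations, 1:4 steps, top 100 uM, n = 2.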

Assay [7] addresses Steroid hormone receptor ERR1 (Homo sapiens) (UniProt P11474). Briefly: ATG_ERRa_TRANS: Attagene TRANS-FACTORIAL HepG2 Assay for human Estrogen-Related Receptor alpha (ERRa) (AID 2282971). The note with it: HepG2 Attagene TRANS reporter, ERRa transactivation. An outline of the steps: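 HepG2 cells transiently transfected with GAL4-UAS reporter units and chimeric NR-Gal4 constructs; after 24 hour compound incubation, reporter mRNA quantified by RT-PCR, fluorescent labelling and capillary electrophoresis, gain of signal versus DMSO.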

Assay [8] has as its target human Thyroid Receptor alpha (THRa1), THRA (gene 7067) (UniProt P10827). The assay can be described thus: ATG_THRa1_TRANS: Attagene TRANS-FACTORIAL HepG2 Assay for human Thyroid Receptor alpha (THRa1) (AID 2283014). An outline of the steps:
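HepG2 cells transiently transfected with chimeric NR-Gal4 and GAL4-UAS reporter units, dosed 24 h. Reporter mRNA quantified by RT-PCR, fluorescent labeling, HpaI digestion and capillary electrophoresis; gain-of-signal fit versus DMSO.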

The nature of assay [9]: CCTE_Harrill_HTTr_Apoptosis_MCF7: CCTE's 6-hour Apoptosis Assessment for the High-Throughput Transcriptomics (HTTr) Platform, in MCF-7 cells cultured in DMEM + 10% fetal bovine serum, Harrill Lab (AID 2284011; active = hit-call score of the fitted dose curve at least 0.9, where 1 is the maximum; inactive = score below 0.9). An outline of the steps:
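MCF-7 cells in DMEM + 10% FBS exposed 6 h to chemicals over an eight-point dilution series. Caspase-3/7 activation imaged by high-content CellEvent Green staining; fitted bidirectionally versus DMSO.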

A short description of assay [10]: CCTE_Harrill_HTTr_CellCount_MCF7: CCTE's Cell Proliferation Assessment for the High-Throughput Transcriptomics (HTTr) Platform, Harrill Lab (AID 2284012).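 Also: cells exposed to compound for six hours; intended direction is loss of nuclei count meaning fewer cells.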 An outline of the steps: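 Chemicals in eight-point dilution series are added to MCF-7 cells for six hours, nuclei are stained with Hoechst and imaged, and per-well nuclei counts are fitted in both directions relative to DMSO controls.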

Assay [11] concerns the target Estrogen-related receptor gamma (Homo sapiens) (UniProt P62508). Briefly: ATG_ERRg_TRANS: Attagene TRANS-FACTORIAL HepG2 Assay for human Estrogen-Related Receptor gamma (ERRg) (AID 2282977).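 Also: hits increase reporter signal over DMSO so potencies reflect activators.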 The note with it: HepG2 Attagene TRANS reporter, ERRg transactivation. An outline of the steps: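 Transfect HepG2 with multiple GAL4-UAS reporter transcription units; dose chemicals 24 h; isolate RNA, reverse-transcribe with oligo(dT), PCR-amplify, label with 6-FAM, digest with HpaI; size fragments by capillary electrophoresis. DMSO serves as negative control.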

Assay [12] concerns the target Bile acid receptor (Homo sapiens) (UniProt Q96RI1). Briefly: ATG_FXR_TRANS: Attagene TRANS-FACTORIAL HepG2 Assay for Farnesoid X Receptor (FXR) (AID 2282979).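 Also: hits raise reporter mRNA above DMSO so AC50 marks FXR activation.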 The note with it: HepG2 Attagene TRANS FXR-GAL4 reporter transcription. An outline of the steps:
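HepG2 cells were transiently transfected with GAL4-UAS reporters driven by chimeric NR-Gal4 proteins and dosed for 24 h. Reporter mRNA was quantified by RT-PCR, fluorescent labelling, HpaI digestion and capillary electrophoresis, with gain of signal scored versus DMSO.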

The nature of assay [13]: ATG_ERE_CIS: Attagene CIS-FACTORIAL HepG2 Assay for Estrogen Response Element (ERE) (AID 2282940; active = hit-call score of the fitted dose curve at least 0.9, where 1 is the maximum; inactive = score below 0.9). The note with it: HepG2 ERE cis-reporter, Attagene RNA transcript; actives raise or lower the signal. An outline of the steps: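 Cells used were human hepatoma HepG2, transfected with multiple reporter transcription units under cis-regulatory promoters. Reporter mRNA, read 24 h post-dosing via fluorescent RT-PCR products on capillary electrophoresis, was fitted bidirectionally relative to DMSO.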

Assay [14] deals with Estrogen receptor (Homo sapiens) (UniProt P03372). Briefly: ATG_ERa_TRANS: Attagene TRANS-FACTORIAL HepG2 Assay for human Estrogen Receptor alpha (ERa) (AID 2282970). Particulars: HepG2 Attagene TRANS ERa GAL4 reporter, mRNA. An outline of the steps: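 HepG2 cells transiently transfected with multiplexed GAL4-UAS reporter units read out chimeric NR-Gal4 activity. After 24 h compound exposure, reporter mRNA was quantified by RT-PCR, 6-FAM labeling, HpaI digestion and capillary electrophoresis, relative to DMSO.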
Sequence of Estrogen receptor (Homo sapiens) (P03372 whole entry, looked up, the tested form may be a part): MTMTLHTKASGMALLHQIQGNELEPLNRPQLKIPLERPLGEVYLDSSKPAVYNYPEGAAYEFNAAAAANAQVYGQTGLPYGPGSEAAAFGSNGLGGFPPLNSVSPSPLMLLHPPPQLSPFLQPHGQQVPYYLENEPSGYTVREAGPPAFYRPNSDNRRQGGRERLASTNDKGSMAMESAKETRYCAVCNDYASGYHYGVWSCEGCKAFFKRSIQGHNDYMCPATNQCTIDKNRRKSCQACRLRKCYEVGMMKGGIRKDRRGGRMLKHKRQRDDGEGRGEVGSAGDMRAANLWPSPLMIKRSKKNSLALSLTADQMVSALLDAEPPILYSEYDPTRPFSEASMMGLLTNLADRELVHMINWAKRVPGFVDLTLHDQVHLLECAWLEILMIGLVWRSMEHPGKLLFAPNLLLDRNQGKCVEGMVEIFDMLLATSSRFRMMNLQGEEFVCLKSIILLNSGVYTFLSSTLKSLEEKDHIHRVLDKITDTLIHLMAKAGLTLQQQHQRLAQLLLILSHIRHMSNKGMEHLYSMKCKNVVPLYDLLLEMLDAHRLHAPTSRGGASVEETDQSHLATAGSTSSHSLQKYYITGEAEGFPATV

A short description of assay [15]: ACEA_AR_antagonist_AUC_viability: ACEA Biosciences xCELLigence Real-Time Cell Analysis on Androgen Receptor Antagonism for Viability (AID 2283776).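 Also: 22Rv1 human prostate cancer cells growing on impedance electrode plates; hits lower the growth signal relative to DMSO meaning cytotoxicity.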 An outline of the steps: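 Real-time electrical impedance tracks 22Rv1 proliferation after continuous compound exposure (top 100 uM final, 1:4 steps, 8 concentrations). The 80 h area-under-curve serves as the cytotoxicity readout relative to DMSO.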

Assay [16] is described as follows: BSK_3C_uPAR: BioMAP Diversity Plus: 3C Assay for Urokinase-type plasminogen activator receptor (uPAR) Biomarker Activity (AID 2282998; active = hit-call score of the fitted dose curve at least 0.9, where 1 is the maximum; inactive = score below 0.9). The note with it: BioMAP 3C HUVEC, uPAR biomarker ELISA; actives raise or lower the signal. An outline of the steps:
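Dose primary human umbilical vein endothelial cells, incubate 24 h, measure cell-surface uPAR by ELISA, then fit the signal in both directions against the DMSO negative control.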
(An ELISA detects its analyte on a solid surface through an enzyme-linked reagent.)

Assay [17] in a line: BSK_4H_Eotaxin3: BioMAP Diversity Plus: 4H Assay for Eotaxin 3 Biomarker Activity (AID 2283000; active = hit-call score of the fitted dose curve at least 0.9, where 1 is the maximum; inactive = score below 0.9). The note with it: primary human endothelial cells (HUVEC); actives raise or lower the signal. An outline of the steps:
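Eotaxin-3 (CCL26) levels were measured by ELISA in HUVEC primary cultures 24 h post-dosing. Gain or loss of signal was fitted in both directions, with DMSO serving as baseline and negative control.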

Read-out in assay [18]: Intercellular Adhesion Molecule 1 (ICAM1), ICAM1 (gene 3383)
The assay can be described thus: BSK_3C_ICAM1: BioMAP Diversity Plus: 3C Assay for Intercellular Adhesion Molecule 1 (ICAM1) Biomarker Activity (AID 2283003; active = hit-call score of the fitted dose curve at least 0.9, where 1 is the maximum; inactive = score below 0.9). The note with it: primary human endothelial cells (HUVEC); actives raise or lower the signal. An outline of the steps:
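ICAM-1 levels measured by ELISA after HUVEC cultures in the 3C system had been dosed for 24 h. Gain or loss of signal relative to DMSO was fitted in both directions.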

Read-out in assay [19]: Monocyte Chemoattractant Protein-1 (MCP1), CCL2 (gene 6347)
Briefly: BSK_4H_MCP1: BioMAP Diversity Plus: 4H Assay for Monocyte Chemoattractant Protein-1 (MCP1) Biomarker Activity (AID 2283018; active = hit-call score of the fitted dose curve at least 0.9, where 1 is the maximum; inactive = score below 0.9). The note with it: primary human endothelial cells (HUVEC); actives raise or lower the signal. An outline of the steps: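 ELISA read-out of MCP-1 from human vascular endothelial primary cells taken at 24 hours after compound exposure. Activity was fitted in both directions relative to DMSO, which served as negative control.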

Read-out in assay [20]: Thrombomodulin, THBD (gene 7056)
Briefly: BSK_CASM3C_Thrombomodulin: BioMAP Diversity Plus: CASM3C Assay for Thrombomodulin Biomarker Activity (AID 2283051; active = hit-call score of the fitted dose curve at least 0.9, where 1 is the maximum; inactive = score below 0.9;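 also: thrombomodulin protein level measured by ELISA 24 h after dosing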). The note with it: primary human coronary artery smooth muscle cells; actives raise or lower the signal.

Sequence of Steroid hormone receptor ERR1 (Homo sapiens) (P11474 whole entry, looked up, the tested form may be a part): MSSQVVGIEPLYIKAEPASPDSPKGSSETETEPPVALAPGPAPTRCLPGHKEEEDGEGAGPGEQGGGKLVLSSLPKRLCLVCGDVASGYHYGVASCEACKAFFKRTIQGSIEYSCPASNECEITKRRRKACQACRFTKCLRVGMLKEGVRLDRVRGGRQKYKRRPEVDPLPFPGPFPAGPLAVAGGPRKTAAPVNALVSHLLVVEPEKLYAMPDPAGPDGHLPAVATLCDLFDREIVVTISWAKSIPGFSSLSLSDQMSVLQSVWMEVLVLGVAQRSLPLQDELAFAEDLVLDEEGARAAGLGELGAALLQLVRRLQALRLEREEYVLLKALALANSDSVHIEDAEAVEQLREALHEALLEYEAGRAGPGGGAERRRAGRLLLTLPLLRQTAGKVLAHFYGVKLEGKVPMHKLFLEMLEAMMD
Sequence of Estrogen-related receptor gamma (Homo sapiens) (P62508 whole entry, looked up, the tested form may be a part): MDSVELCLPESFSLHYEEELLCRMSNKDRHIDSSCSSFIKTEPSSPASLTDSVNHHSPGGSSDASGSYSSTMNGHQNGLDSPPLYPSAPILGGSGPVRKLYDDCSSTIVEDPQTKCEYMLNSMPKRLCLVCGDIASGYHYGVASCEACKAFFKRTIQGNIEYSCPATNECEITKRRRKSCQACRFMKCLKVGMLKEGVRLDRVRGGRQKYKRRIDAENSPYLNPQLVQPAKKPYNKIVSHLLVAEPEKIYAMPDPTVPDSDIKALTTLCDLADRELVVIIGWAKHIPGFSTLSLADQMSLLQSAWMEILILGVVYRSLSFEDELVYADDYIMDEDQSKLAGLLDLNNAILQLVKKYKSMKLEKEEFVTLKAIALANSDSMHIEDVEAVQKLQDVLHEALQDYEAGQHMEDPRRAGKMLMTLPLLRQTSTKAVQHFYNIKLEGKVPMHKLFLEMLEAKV
Sequence of Bile acid receptor (Homo sapiens) (Q96RI1 whole entry, looked up, the tested form may be a part): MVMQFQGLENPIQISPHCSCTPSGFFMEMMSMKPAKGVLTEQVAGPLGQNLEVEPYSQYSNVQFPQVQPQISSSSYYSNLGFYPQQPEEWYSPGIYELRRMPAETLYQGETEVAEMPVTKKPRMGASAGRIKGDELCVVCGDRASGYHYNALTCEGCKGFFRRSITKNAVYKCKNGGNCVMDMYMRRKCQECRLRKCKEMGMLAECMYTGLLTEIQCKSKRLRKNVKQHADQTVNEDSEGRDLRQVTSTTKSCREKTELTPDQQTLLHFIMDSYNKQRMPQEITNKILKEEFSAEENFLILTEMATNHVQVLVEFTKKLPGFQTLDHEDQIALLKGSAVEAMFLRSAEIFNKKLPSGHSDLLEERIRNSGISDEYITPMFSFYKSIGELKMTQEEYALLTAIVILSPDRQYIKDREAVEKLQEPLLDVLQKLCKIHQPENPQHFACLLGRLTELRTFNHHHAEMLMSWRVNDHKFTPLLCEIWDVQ
Sequence of Retinoic acid receptor RXR-alpha (Homo sapiens) (P19793 whole entry, looked up, the tested form may be a part): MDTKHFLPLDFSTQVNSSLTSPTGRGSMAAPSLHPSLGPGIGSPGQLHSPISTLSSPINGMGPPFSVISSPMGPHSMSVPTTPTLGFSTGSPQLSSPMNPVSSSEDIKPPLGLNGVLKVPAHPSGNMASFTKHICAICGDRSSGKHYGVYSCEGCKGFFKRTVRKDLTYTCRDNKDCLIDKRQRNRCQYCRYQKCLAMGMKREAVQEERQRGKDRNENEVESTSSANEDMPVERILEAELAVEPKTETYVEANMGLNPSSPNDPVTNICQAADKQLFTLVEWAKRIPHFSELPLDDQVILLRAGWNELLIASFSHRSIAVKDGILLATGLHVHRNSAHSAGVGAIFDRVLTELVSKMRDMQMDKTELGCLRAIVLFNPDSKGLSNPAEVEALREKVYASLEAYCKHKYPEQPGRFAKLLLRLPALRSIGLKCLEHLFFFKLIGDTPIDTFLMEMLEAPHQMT
Sequence of Peroxisome proliferator-activated receptor gamma (Homo sapiens) (P37231 whole entry, looked up, the tested form may be a part): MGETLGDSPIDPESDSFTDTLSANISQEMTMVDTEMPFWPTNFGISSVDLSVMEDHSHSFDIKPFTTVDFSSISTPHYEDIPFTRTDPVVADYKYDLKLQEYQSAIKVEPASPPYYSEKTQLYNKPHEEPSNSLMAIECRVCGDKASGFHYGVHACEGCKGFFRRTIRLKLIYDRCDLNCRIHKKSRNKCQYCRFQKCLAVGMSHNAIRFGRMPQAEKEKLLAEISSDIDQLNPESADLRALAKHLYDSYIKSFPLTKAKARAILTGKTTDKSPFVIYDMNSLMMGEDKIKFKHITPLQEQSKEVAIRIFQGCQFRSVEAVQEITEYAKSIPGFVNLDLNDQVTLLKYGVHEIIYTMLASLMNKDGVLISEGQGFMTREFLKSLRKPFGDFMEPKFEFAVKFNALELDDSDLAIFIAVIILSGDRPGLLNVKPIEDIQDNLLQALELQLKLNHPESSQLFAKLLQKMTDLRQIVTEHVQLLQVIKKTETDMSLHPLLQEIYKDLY
Sequence of human Thyroid Receptor alpha (THRa1), THRA (gene 7067) (P10827 whole entry, looked up, the tested form may be a part): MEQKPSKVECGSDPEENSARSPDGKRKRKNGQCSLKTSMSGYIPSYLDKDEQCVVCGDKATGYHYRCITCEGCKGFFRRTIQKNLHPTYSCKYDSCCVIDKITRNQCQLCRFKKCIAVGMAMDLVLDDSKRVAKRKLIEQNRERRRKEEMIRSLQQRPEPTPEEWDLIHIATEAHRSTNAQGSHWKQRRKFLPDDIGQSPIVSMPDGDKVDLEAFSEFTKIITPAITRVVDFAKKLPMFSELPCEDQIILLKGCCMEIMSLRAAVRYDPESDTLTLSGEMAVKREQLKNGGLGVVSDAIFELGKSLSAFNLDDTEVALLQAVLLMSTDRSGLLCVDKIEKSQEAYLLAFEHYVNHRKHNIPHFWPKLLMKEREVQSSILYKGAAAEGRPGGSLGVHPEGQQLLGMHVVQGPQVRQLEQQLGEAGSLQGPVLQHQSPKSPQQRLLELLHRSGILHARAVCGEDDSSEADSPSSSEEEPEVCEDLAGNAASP

`Nc1cc(Cl)cc(Cl)c1`: the outcome in assay [1], in assay [2], in assay [3], in [4], in assay [5] and in assay [6] was inactive.
On to `CCOC(=O)N(C)N=O`, for which the outcome in assay [7], in assay [8] and in assay [9] was inactive.
As to `O=S(=O)(O)O`, the outcome in assay [9] and in assay [10] was inactive.
As for `C#CC1(O)CCCCC1`, the result in [7] and in assay [11] was inactive.
In the case of `CC(O)CN(CC(C)O)CC(C)O` (configuration not stated), the call in assay [12], in assay [8], in [2], in assay [3], in assay [4] and in [6] was inactive.
For `c1ccc2c(c1)CCCC2`, the call in [13], in assay [14], in assay [12], in assay [1], in assay [2] and in assay [3] was inactive. For the same compound, the outcome in assay [5], in assay [6] and in assay [15] was inactive.
In the case of `CCOP(O)OCC`, the outcome in assay [8], in assay [1], in assay [2], in assay [4], in [5] and in assay [6] was inactive.
With `O=C1C(Cl)=C(Cl)C(=O)C(Cl)=C1Cl`, the result in [13], in assay [14], in assay [11], in [12], in [20] and in assay [9] was inactive. For the same compound, in assay [10], the outcome was inactive. For the same compound, the AC50 (commonly the concentration at which the activity in the assay is half-maximal) is 9.52 µM (active) in assay [16], 15 µM (active) in [17], 25.4 µM (active) in assay [18] and 12.3 µM (active) in [19].
With `ClC1=C(Cl)[C@]2(Cl)[C@@H]3[C@@H](Cl)[C@H](Cl)C[C@@H]3[C@@]1(Cl)C2(Cl)Cl`, the compound was classed as inactive in assay [13], in assay [7], in [11], in [12] and in assay [8].
Turning to `O=C(CCl)c1ccccc1`, the AC50 is 6.89 µM (active) in assay [16]; 4.98 µM (active) in assay [17]; 7.82 µM (active) in assay [18]; 55.9 µM (active) in assay [8]; 5.41 µM (active) in assay [19]; 11.6 µM (active) in [4]. Further, the half-maximal activity concentration (AC50) is 78.5 µM (active) in [6] and 69.7 µM (active) in [15]. Moreover, the result in assay [20], in [2], in assay [3], in assay [5] and in assay [10] was inactive.
With `CCOC(=O)COc1ccc(Cl)cc1Cl`, the call in assay [3], in [4], in [9] and in [10] was inactive.
As for `N#CCNCC#N`, the outcome in assay [13], in assay [14] and in assay [11] was inactive.
`Oc1ccc(Cl)cc1`: the compound was classed as inactive in assay [8], in [3], in assay [4], in assay [5], in assay [15] and in assay [9]. The compound was called inactive in [10].
